An excerpt weighted towards active compounds, which were near 0.51% of everything screened.
AddAB inh = less growth of phage-infected E. coli with AddAB; inhibition, % at 11.9 µM; 0.29% of 330,000 active; E. coli expressing H. pylori AddAB, absorbance growth; in the data active = inhibition above about 12%;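 note: 0% = vehicle wells of infected cells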
E coli growth-1 = blocks Escherichia coli growth. OD600, 23 h; active compounds read low. OD600 absorbance (test concentration not listed). 0.21% of 330,000 active. AID 1053175;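 active = OD600 absorbance below the run mean of sample wells minus 3.6 SD, in any replicate, cut at about 0.56 in these data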
E coli growth-2 = bacterial growth inhibition, counter-screen for AddAB inhibitors; E. coli V3065 growth, OD600 absorbance, 18 h; inhibition, % at 11.9 µM; 0.27% of 330,000 active; AID 449728;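 active = inhibition above the campaign's mean inhibition across all tested compounds plus 3 SD, cut at about 9.9% in these data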;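 note: uninfected addAB+ strain grown without phage in ampicillin broth; 0% = DMSO wells and 100% = ciprofloxacin 0.95 µg/ml wells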
Tat transport = inhibitors of E. coli Tat protein transport | 0.036% of 340,000 active | AID 488895 | inhibition, % at 10 µM | E. coli MC4100 TorA-mCherry Tat export, fluorescence;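 active = mean replicate inhibition at least 50% and at least half of replicates individually reaching 50%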;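 note: exported cargo escapes ClpAP degradation while cytoplasmic cargo is degraded and loses fluorescence; 0% = median of neutral control wells and 100% = median of NaSCN control wells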
phage Ecoli inh = E. coli growth loss with phage present; growth absorbance; inhibition, % at 11.9 µM; 0.26% of 360,000 active; AID 651602; in the data active = inhibition above about 11%
AddAB confirm = confirmation screen: growth loss of phage-infected E. coli expressing H. pylori AddAB | AID 488942 | inhibition, % at 11.9 µM | E. coli V3065 expressing H. pylori AddAB, T4 phage, OD; T4 phage with gene 2 nonsense mutations | shares compounds with AddAB inh | 64% of 880 active;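 active = mean inhibition above a set limit taken from the earlier primary screen, cut at about 13% in these data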;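 note: higher means less bacterial growth since AddAB block lets phage replicate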
RecBCD counter = AddAB counter-screen: growth loss of RecBCD+ E. coli infected with mutant T4 phage | shares compounds with AddAB inh | E. coli V66 + mutant T4 phage, OD growth | inhibition, % at 11.9 µM | 73% of 880 active;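 active = mean inhibition above the mean of solvent-only control wells plus 3 SD, cut at about 4% in these data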;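 note: optical density read after an 18 h incubation at 37 °C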
bact viab count = reduces bacterial viability, AddAB inhibitor counter-screen; shares compounds with AddAB inh; absorbance (AddAB counterscreen); inhibition, % at 11.9 µM; 35% of 880 active; AID 488956; in the data active = inhibition above about 25%
An asterisk follows results filed as active; i = inactive; ? = inconclusive; . = not tested or not shown.

SMILES | AddAB inh | E coli growth-1 | E coli growth-2 | Tat transport | phage Ecoli inh | AddAB confirm | RecBCD counter | bact viab count
CCn1cc(C(=O)O)c(=O)c2cnc(N3CCN(C(=S)Nc4ccccc4)CC3)nc21 | 98* | 0.44* | 50* | -3 | 1 | 5 | 1 | 1
CSc1nc(N)nc2c1ncn2CC(=O)NCC(c1ccccc1)c1ccccc1 | 1 | 0.7 | -2 | 4 | 2 | . | . | .
COc1ccc(C)cc1NC(=O)CSc1ccc(-c2ccccn2)nn1 | 6 | 0.65 | 4 | 2 | 9 | . | . | .
CCc1ccc(NC(=O)CSc2ccc(-c3ccccn3)nn2)cc1 | 13* | 0.64 | 15* | -13 | 10 | 9 | 9.3* | 8
Cc1ccc2nc(C)cc(NN=Cc3ccccc3O)c2c1 | . | 0.69 | . | . | . | . | . | .
COc1ccccc1NC(c1cccnc1)c1ccc2cccnc2c1O (stereo not given) | 6 | 0.74 | -3 | -1 | 8 | . | . | .
O=C(CN(Cc1ccc(F)cc1)C(=O)CNS(=O)(=O)c1ccc(F)cc1)NCC1CCCO1 (stereo not given) | 1 | 0.68 | 1 | -1 | 0 | . | . | .
CCCCNC(=O)O[C@H]1C[C@@H]2CCN3C(=O)CCC[C@H]([C@H]1CC)[C@H]23 | 15* | . | 2 | -10 | 3 | -2 | 1 | -4
COc1cc(C2Nc3cc(Cl)c(S(N)(=O)=O)cc3S(=O)(=O)N2)cc(OC)c1OC (stereo not given) | 1 | 0.75 | 5 | -2 | 4 | . | . | .
O=C(NCCCn1ccnc1)C(=O)NCC(c1cccnc1)N1CCN(c2ccccc2)CC1 (stereo not given) | 97* | 0.74 | 98* | -3 | 1 | -5 | 0 | 0
FC(F)(F)c1ccc(C2C3CN(Cc4ccc(-c5ccccc5)cc4)C(c4ccccc4)C34CC2(c2ccccc2)C4)cc1 (stereo not given) | . | 0.71 | . | . | . | . | . | .
CCn1cc(C(=O)O)c(=O)c2cc(F)c(NN=Cc3ccccc3)cc21 | . | 0.66 | . | . | . | . | . | .
CC1CCN(c2ccc(/C=N\Nc3nncn3N)cc2[N+](=O)[O-])CC1 | 15* | . | 5 | -9 | 3 | -2 | 0 | -5
CCN1/C(=C/C=C/c2sc3ccccc3[n+]2CC)Sc2ccccc21 | 13* | . | 9 | i | . | 61* | 9.1* | 14
Oc1ccc(/C=N/N=C/c2ccc(O)c(O)c2)cc1O | 34* | . | -3 | 4 | 0 | -1 | 0 | -2
O=C(Oc1c(Cl)cc(Cl)c2cccnc12)c1ccco1 | 50* | 0.056* | 48* | -30 | 61* | 63* | 60* | 58*
O=[N+]([O-])c1cc(-c2ncccn2)cs1 | 17* | 0.6 | 13* | -1 | 10 | 100* | 8.6* | 27*
O=[N+]([O-])c1cc(O)c2ncccc2c1 | 14* | 0.13* | 16* | . | 4 | 34* | 8.9* | 4
CN(C)c1ccc(C=NNC(=O)c2cccc(N3CCCC3=O)c2)cc1 | . | 0.67 | . | . | . | . | . | .
Cc1noc(NS(=O)(=O)c2ccc(N/C=C\C(=O)c3ccncc3)cc2)c1C | 10 | 0.69 | 4 | 5 | 3 | . | . | .
O=C(NC1CC1)C1=CC(c2ccc3c(c2)OCO3)CC(OCc2ccc(CO)cc2)O1 (stereo not given) | . | 0.7 | . | . | . | . | . | .
CCC1OC(=O)C(C)C(OC2C[C@@](C)(OC)C(O)C(C)O2)C(C)C(OC2OC(C)CC(N(C)C)C2O)[C@](C)(O)CC(C)C(=NOCOCCOC)C(C)C(O)[C@]1(C)O (stereo not given in full) | . | 0.58 | . | . | . | . | . | .
Cc1c(OC(C)C(=O)NCC(O)c2ccccc2)ccc2c3c(c(=O)oc12)CCC3 (stereo not given) | 34* | 0.68 | 28* | 2 | 1 | -6 | -1 | -3
C#CCOCCOCCOCCNc1nc(N2CCN(C(=O)Cn3cc(CCCN=C(N)N)nn3)CC2)nc(N2CCN(C(=O)C(CCCCN)n3cc(CCCC)nn3)CC2)n1 (stereo not given) | . | 0.61 | . | . | . | . | . | .
CCCCN1C(=N)N([C@@H](CN2CCC[C@H]2CN2C(N)=NC[C@@H]2Cc2ccccc2)C(C)C)C[C@H]1Cc1ccccc1 | 1 | . | 1 | 5 | 2 | . | . | .
SMILES | AddAB inh | E coli growth-1 | E coli growth-2 | Tat transport | phage Ecoli inh | AddAB confirm | RecBCD counter | bact viab count
CC1CN(C(C)CO)C(=O)c2cc(NC(=O)Cc3ccccc3)ccc2OC1CN(C)S(=O)(=O)c1ccccc1 (stereo not given) | . | 0.62 | . | . | . | . | . | .
CCc1ccc(NC(=S)NCc2cccnc2)cc1 | 14* | 0.61 | 11* | -9 | 7 | 6 | 6.7* | 4
N#Cc1ccc(-c2ccc(C3Nc4ccccc4C(=O)N3O)o2)cc1 (stereo not given) | 8 | 0.69 | 6 | -7 | 8 | . | . | .
NC1C2CN(c3nc4c(cc3F)c(=O)c(C(=O)O)cn4-c3ccc(F)cc3F)CC12 (stereo not given) | 100* | 0.044* | 98* | 109* | . | 99* | 100* | 101*
COc1cccc(/C=N/NC(=O)N/N=C/c2cccc(OC)c2O)c1O | 15* | . | 12* | -5 | 11 | 12 | 11* | 9
CCn1cc(C(=O)O)c(=O)c2cnc(N3CCN(C(=S)Nc4ccccc4C(F)(F)F)CC3)nc21 | 98* | 0.54 | 95* | 3 | 6 | 49* | 2 | 23
COc1ccc(OC)c(-c2c3cc(O)c(=O)cc-3oc3cc(O)c(O)cc23)c1 | 14* | . | 4 | 20 | . | 7 | 3 | 2
COc1ccccc1NS(=O)(=O)c1cccc(C(=O)NN=Cc2ccc([N+](=O)[O-])o2)c1 | . | 0.63 | . | . | . | . | . | .
Cc1noc(NS(=O)(=O)c2ccc(N/C=C/C(=O)c3ccc(F)cc3)cc2)c1C | 6 | 0.71 | 5 | -8 | 8 | . | . | .
CCOc1cc(C=NO)cc(Cl)c1OCC | . | 0.7 | . | . | . | . | . | .
O=C(Nc1ccccc1F)c1ccc([N+](=O)[O-])s1 | 3 | 0.57 | 4 | ? | 2 | . | . | .
CCOC(=O)c1ccccc1NC(=O)CSc1ccc(-c2ccccn2)nn1 | 13* | 0.7 | 13* | 12 | 9 | 6 | 7.8* | 6
CCC(C)C(C(=O)N1CCNCC1)n1cc(CCC(=O)O)nn1 (stereo not given) | . | 0.69 | . | . | . | . | . | .
Cc1cc(C(F)(F)F)n2ncc(C(=O)O)c2n1 | 17* | 0.76 | 6 | -4 | 4 | -2 | 1 | 0
CCOC(=O)/C=C/C(=O)OCC(=O)Nc1cccc(Cl)c1Cl | 97* | 0.65 | 76* | -28 | 4 | -1 | 0 | -4
O=C(CSc1nc2ccccc2[nH]1)Nc1ccc2c(c1)CCC2 | 18* | 0.61 | 7 | -17 | 5 | 3 | 5.2* | 3
CCCC(=O)NC(c1ccccc1Cl)c1ccc2cccnc2c1O (stereo not given) | 34* | . | 35* | 2 | 26* | 29* | 27* | 26*
CCCCCC(=O)N1CC2(CC(c3cccc(NC(=O)C4CCC(=O)N4)c3)=NO2)CC1C(N)=O (stereo not given) | . | 0.68 | . | . | . | . | . | .
CCn1cc(C(=O)NN)c(=O)c2cc(F)c(N3CCN(C)CC3)cc21 | 18* | 0.55 | 16* | -3 | 3 | 47* | -1 | 29*
Oc1ccc(N=Nc2ccccc2-c2nn[nH]n2)c(O)c1 | 14* | 0.6 | 15* | -3 | 7 | 8 | 6.7* | 1
